Values joined by “and” are separate entries in the source; they are usually repeats but may differ in a detail not shown here. Equal entries are not always repeated. Values without a mark were called inactive. Inconclusive results are not listed. Active and inactive are the calls of the source. Unless noted, the call rests on the fitted dose curve; in most records, active means well fitted curve in the direction sought with a large enough effect; inconclusive means small, poorly fitted or top-dose-only effect, or another doubt; inactive means no such curve, though single readings can be large; an effect the other way counts as inactive or inconclusive.

One assay deals with SKOV3. The assay is described as follows: Primary qHTS to identify gynecologic anti-cancer compounds using libraries of approved drugs and bioactive compounds (AID 1345084). Further: on the % scale 0 is the no-effect control and ±100 the full control effect; nearly all actives have a fitted effect of over 55% in size. To be noted: Gynecologic cancer cell panel viability, ATPlite luminescence, 48 h; series mostly up to 57.5 µM. In outline: (§1)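 Five-concentration response, 48 h; readout is ATP-driven luciferase luminescence.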
On the technique in general: Quantitative high-throughput screening tests each substance at several concentrations.

Another assay deals with Tov-21-G. The description is as above. To be noted: Gynecologic cancer cell panel viability, ATPlite luminescence, 48 h; series mostly up to 57.5 µM. The gist of the method:
as §1
In general terms: ATP-based viability assays read luminescence as a measure of living cells.

The next assay relates to Tov112D. The assay is described as above. To be noted: Gynecologic cancer cell panel viability, ATPlite luminescence, 48 h; series mostly up to 57.5 µM. The gist of the method:
as §1

Assay [1] in a line: Drug repurposing screens with cells derived from glioblastoma tumor samples (AID 1345199). Further: nearly all actives have a fitted effect of over 40% in size. Further: potency means the concentration at half of the fitted maximal effect. On activity, negative = cell killing: on the % scale 0 is the no-effect control and ±100 the full control effect. To be noted: GBM patient neurospheres viability, ATP luminescence, 48 h. The gist of the method:
(§2)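 Four patient lines of CD133+ GBM neurospheres were screened at several concentrations; hits were retested in those lines plus three slower-growing GBM lines, using 48-hour treatment and ATP-based viability.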

The test system of a further assay is astro. Described as above. To be noted: viability, ATP luminescence, 48 h; series mostly up to 45.9 µM. The gist of the method:
as §2

Assay [2] concerns the target Nuclear receptor subfamily 1 group I member 2 (Rattus norvegicus) (UniProt Q9R1A7). Description: qHTS assay for small molecule activators of the rat pregnane X receptor (rPXR) signaling pathway (AID 651751; call rule not given here; further: 0% is about no effect). To be noted: rPXR reporter cells, luciferase (One-Glo), 24 h.
Assay [3] can be described thus: qHTS assay for small molecule activators of the human pregnane X receptor (PXR) signaling pathway (AID 720659; call rule not given here; further: 0% is about no effect).
Where [4] appears, read: at 20 µM (top of the series), tumour line C.
Where [5] appears, read: at 21.2 µM (top of the series), tumour line B.
Where [6] appears, read: at 21.2 µM (top of the series), tumour line D.
The mark [7] stands for this setting: at 45.9 µM (top of the series), tumour line B.
Setting [8] is: at 45.9 µM (top of the series), tumour line D.
Where [9] appears, read: at 46.1 µM (top of the series), tumour line C.

Nuclear receptor subfamily 1 group I member 2 (Rattus norvegicus), sequence (Q9R1A7 whole entry, looked up): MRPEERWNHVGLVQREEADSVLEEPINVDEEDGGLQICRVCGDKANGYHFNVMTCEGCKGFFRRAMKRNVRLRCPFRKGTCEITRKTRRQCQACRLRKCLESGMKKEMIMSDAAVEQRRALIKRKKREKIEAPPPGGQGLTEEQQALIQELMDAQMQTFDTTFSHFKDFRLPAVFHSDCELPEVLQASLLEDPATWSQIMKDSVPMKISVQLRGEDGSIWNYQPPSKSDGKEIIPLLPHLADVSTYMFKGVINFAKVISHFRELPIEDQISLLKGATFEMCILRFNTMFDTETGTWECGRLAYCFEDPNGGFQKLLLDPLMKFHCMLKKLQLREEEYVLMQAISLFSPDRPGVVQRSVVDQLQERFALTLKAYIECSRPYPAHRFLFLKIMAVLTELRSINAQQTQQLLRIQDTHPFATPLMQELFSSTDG

`NS(=O)(=O)c1cc(C2(O)NC(=O)c3ccccc32)ccc1Cl` (stereo unspecified): the outcome in the assay on SKOV3, in the assay with Tov-21-G, in the assay on Tov112D and in the assay with astro was inactive. Also, the activity, negative = cell killing in assay [1] (setting [4]) is 3.89%; in assay [1] (setting [5]), 6.28%; in assay [1] (setting [6]) it was -20.6%.
For the compound `CC(=O)N[C@@H](Cc1ccc(O)cc1)C(=O)O`, the result with SKOV3, with Tov-21-G, in the assay with Tov112D and in the assay with astro was inactive. Further, the activity, negative = cell killing was -9.92% in assay [1] (setting [7]), -7.49% in assay [1] (setting [8]) and 6.62% in assay [1] (setting [9]).
For `O=C1CC[C@@H](C(=O)O)N1`, the outcome in the assay with SKOV3, in the assay on Tov-21-G, with Tov112D and in the assay with astro was inactive. The activity, negative = cell killing in assay [1] (setting [7]) is -10.6%; in assay [1] (setting [8]), -16.2%; in assay [1] (setting [9]), 1.94%.
Consider `Cc1onc(-c2ccccc2)c1-c1ccc(S(N)(=O)=O)cc1`, for which the call with SKOV3, in the assay with Tov-21-G, with Tov112D and with astro was inactive. Besides, the figures for the activity, negative = cell killing in assay [1] (setting [7]), in assay [1] (setting [8]) and in assay [1] (setting [9]) were -8.7%, -24.2% and -2.89%, respectively.
For the compound `Nc1ncnc(Nc2ccccc2)n1`, the compound was called inactive with SKOV3, in the assay with Tov-21-G, in the assay on Tov112D and in the assay on astro. Further, the activity, negative = cell killing in assay [1] (setting [7]) was -14.8%; in assay [1] (setting [8]), -23.1%; in assay [1] (setting [9]) it was -21.6%.
Consider `NS(=O)(=O)c1ccc(NC(=O)CCC(=O)O)cc1`, for which the outcome in the assay with SKOV3, with Tov-21-G, in the assay on Tov112D and in the assay on astro was inactive. Further, the activity, negative = cell killing in assay [1] (setting [7]) is -12.7%; in assay [1] (setting [8]), 0.766%; in assay [1] (setting [9]) it was -4.81%.
As for `CC(C)(C)NCC(O)COc1cccc2c1CCC(=O)N2` (stereo unspecified), the result in the assay with SKOV3, in the assay on Tov-21-G, in the assay with Tov112D and in the assay on astro was inactive. The activity, negative = cell killing in assay [1] (setting [4]) was -4.91%; in assay [1] (setting [5]) it was -10.6%; in assay [1] (setting [6]) it was 12.4%.
Consider `C[C@H]1COc2c(C3(N)CC3)c(F)cc3c(=O)c(C(=O)O)cn1c23`, for which the compound was classed as inactive with SKOV3, in the assay with Tov-21-G, in the assay on Tov112D and with astro. Moreover, the activity, negative = cell killing is -13.2% in assay [1] (setting [7]) and -15.1% in assay [1] (setting [9]).
As to `O[C@@H]1CO[C@H]2[C@@H]1OC[C@@H]2O`, the compound was called inactive with SKOV3, with Tov-21-G, with Tov112D and in the assay with astro. For the same compound, the activity, negative = cell killing in assay [1] (setting [7]) is -8.03%; in assay [1] (setting [8]) it was 1.68%; in assay [1] (setting [9]) it was -10.9%.
Take `O=C(O)CCCCC1CCSS1` (stereo unspecified): the compound was classed as inactive (in the assay with SKOV3; in the assay with Tov-21-G; in the assay on Tov112D; with astro; in assay [3]). In addition, the activity, negative = cell killing in assay [1] (setting [7]) was -9.35%; in assay [1] (setting [8]), -12.2%; in assay [1] (setting [9]), -7.1%. In addition, the max response in assay [2] was -15% and -8.97%.
For `CCCCCCCC(=O)OCC(COC(=O)CCCCCCC)OC(=O)CCCCCCC`, the outcome (with SKOV3; in the assay on Tov-21-G; with Tov112D; in the assay on astro; in assay [3]) was inactive. Besides, the activity, negative = cell killing is -10.1% in assay [1] (setting [7]), -25.3% in assay [1] (setting [8]) and -9.12% in assay [1] (setting [9]). In addition, the max response in assay [2] is -0.801%.
As for `COc1ccc(O)cc1`, the compound was classed as inactive (with SKOV3; in the assay on Tov-21-G; with Tov112D; in assay [3]). Besides, the values for the activity, negative = cell killing in assay [1] (setting [7]), in assay [1] (setting [8]) and in assay [1] (setting [9]) were -15%, -17.8% and -24.9%, respectively. Also, in assay [2], the max response is -3%.
Consider `C=CCOc1ccccc1OCC(O)CNC(C)C` (stereo unspecified), for which the call in the assay on SKOV3, in the assay with Tov-21-G, with Tov112D and in the assay with astro was inactive. In addition, the figures for the activity, negative = cell killing in assay [1] (setting [4]), in assay [1] (setting [5]) and in assay [1] (setting [6]) were -4.31%, 1.37% and -11.5%, respectively.
For the compound `CC(CN(C)C)C(C)(O)Cc1ccc(Cl)cc1` (stereo unspecified), the call in the assay on SKOV3, in the assay with Tov-21-G, in the assay with Tov112D and with astro was inactive. Also, the activity, negative = cell killing in assay [1] (setting [7]) is -15.1%; in assay [1] (setting [9]), -8.21%. Besides, in assay [1] (tumour line A), the Potency is 20 µM (active).
Take `C[N+](C)(C)CC(O)CC(=O)[O-]` (stereo unspecified): the result in the assay with SKOV3, with Tov-21-G, with Tov112D and in the assay on astro was inactive. Moreover, the activity, negative = cell killing in assay [1] (setting [7]) is -2.63%; in assay [1] (setting [8]) it was -13.3%; in assay [1] (setting [9]) it was -12.8%.
`CC(=O)SC[C@@H](Cc1ccccc1)C(=O)NCC(=O)OCc1ccccc1`: the call in the assay with SKOV3, with Tov-21-G, in the assay with Tov112D and with astro was inactive. In addition, the results for the activity, negative = cell killing in assay [1] (setting [4]), in assay [1] (setting [5]) and in assay [1] (setting [6]) were 2.42%, -12.3% and -8.77%, respectively.

The record behind these values is PubChem BioAssay (NCATS).
